The source of these data is PubChem BioAssay.

Experiment [1] addresses Cell division control protein 42 homolog (Homo sapiens) (UniProt P60953). As to the kind of experiment: activated mutant Cdc42 GTP-binding inhibitors, dose response, biochemical, multiplex bead flow cytometry, Bodipy-FL-GTP (AID 1333;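 active = fitted half-maximal concentration within the tested dose range, moderate curve steepness, a statistically real signal drop, and little compound fluorescence or tag-binding interference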).
The target is the same in experiment [2]. As to the kind of experiment: wildtype Cdc42 GTP-binding inhibitors, dose response, biochemical, multiplex bead flow cytometry, Bodipy-FL-GTP (AID 1334;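 active = fitted half-maximal concentration within the tested range, moderate curve steepness, significant signal drop, and little compound fluorescence or bead-linkage interference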). The settings on record: bead-based flow cytometry, Bodipy-FL-GTP binding to GST-Cdc42; at 100 µM (top of the series) unless noted.
For experiment [3], the target named is GTPase HRas (Homo sapiens) (UniProt P01112). As to the kind of experiment: inhibitors of GTP binding to wildtype Ras, dose response, biochemical, multiplex bead flow cytometry (AID 1335). The settings on record: bead-based flow cytometry, Bodipy-GTP binding to GST-Ras; at 100 µM (top of the series) unless noted.
Experiment [4] concerns Ras-related protein Rab-7a (dog), GTP binding. As to the kind of experiment: Rab7 GTP binding inhibitors, potency, dose response, biochemical, wildtype, multiplex bead flow cytometry (AID 1336; call rule not given here).
For experiment [5], the target named is Ras-related C3 botulinum toxin substrate 1 (Homo sapiens) (UniProt P63000). As to the kind of experiment: wildtype Rac1 GTP binding inhibitors, dose response, biochemical, multiplex bead flow cytometry (AID 1340;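 active = dose curve with midpoint inside tested range, moderate steepness, plateau gap beyond fit error, low compound glow and bead-link interference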). Conditions: GST-Rac1 beads, Bodipy-FL-GTP binding; at 100 µM (top of the series) unless noted.
Experiment [6] deals with GTPase HRas (Homo sapiens) (UniProt P01112). As to the kind of experiment: activated Ras mutant GTP binding inhibitors, dose response, biochemical, multiplex bead flow cytometry (AID 1341;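 active = dose-response curve with midpoint inside the tested range, moderate steepness, significant amplitude and little compound fluorescence or bead-attachment interference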;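 also: GST-tagged constitutively activated Ras mutant immobilized on beads and multiplexed with other GTPases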).

For part of these data: Measured potencies and affinities stand elsewhere. Activity calls are given as the source filed them.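 The calls were made as follows, unless noted: active = fitted half-maximal concentration within 10 nM to 100 µM, steepness 0.5 to 2, significant signal drop, low assay interference; inactive = the rest.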

Sequence of GTPase HRas (Homo sapiens) (P01112 whole entry, looked up): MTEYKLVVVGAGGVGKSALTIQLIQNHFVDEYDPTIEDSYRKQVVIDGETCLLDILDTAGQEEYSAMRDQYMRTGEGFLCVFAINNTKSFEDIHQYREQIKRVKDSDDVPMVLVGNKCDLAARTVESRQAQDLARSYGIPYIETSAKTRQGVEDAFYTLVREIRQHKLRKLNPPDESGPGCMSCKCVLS
Sequence of Cell division control protein 42 homolog (Homo sapiens) (P60953 whole entry, looked up): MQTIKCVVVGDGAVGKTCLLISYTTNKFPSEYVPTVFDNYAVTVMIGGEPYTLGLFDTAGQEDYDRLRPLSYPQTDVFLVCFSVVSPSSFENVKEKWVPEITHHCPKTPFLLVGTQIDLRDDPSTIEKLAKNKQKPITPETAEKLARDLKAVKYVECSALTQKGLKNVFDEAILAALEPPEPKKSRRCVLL

`CN(/N=C/c1ccncc1)C1=NS(=O)(=O)c2ccccc21`: the call in experiment [1], in experiment [4] and in experiment [6] was inactive. Moreover, the fluorescence, percent of control (lower = inhibition) in experiment [2] stood at 53.9%. For the same molecule, the GTP binding, percent of control in experiment [3] is 32.4%. Besides, in experiment [5], the GTP binding signal, raw median fluorescence (lower = inhibition) (MCF (arbitrary fluorescence units)) was 181.

For the molecule `CCOc1cc(/C=N/Nc2nncc(-c3ccccc3)n2)ccc1O`, the molecule was called inactive in experiment [1], in experiment [4] and in experiment [6]. Also, in experiment [2], the fluorescence, percent of control (lower = inhibition) stood at 37.4%. In experiment [3], this molecule displayed a GTP binding, percent of control of 75.5%. This molecule also gave a GTP binding signal, raw median fluorescence (lower = inhibition) (MCF (arbitrary fluorescence units)) in experiment [5] of 160.

For the molecule `O=S(=O)(Nc1cccc(-c2cn3cccnc3n2)c1)c1ccc(F)cc1`, the call in experiment [1], in experiment [4] and in experiment [6] was inactive. For the same molecule, the fluorescence, percent of control (lower = inhibition) in experiment [2] amounted to 36.5%. This molecule also returned a GTP binding, percent of control in experiment [3] of 46%. In addition, in experiment [5], the GTP binding signal, raw median fluorescence (lower = inhibition) (MCF (arbitrary fluorescence units)) was 0.

As to `Cn1c(N/N=C/c2cccs2)nc2c1c(=O)n(Cc1ccccc1)c(=O)n2C`, the result in experiment [1], in experiment [4] and in experiment [6] was inactive. Moreover, in experiment [2], the fluorescence, percent of control (lower = inhibition) worked out at 39.1%. This molecule yielded a GTP binding, percent of control in experiment [3] of 51.7%. This molecule also returned a GTP binding signal, raw median fluorescence (lower = inhibition) (MCF (arbitrary fluorescence units)) in experiment [5] of 143.

Regarding `O=C(Nc1cnn(C23CC4CC(CC(C4)C2)C3)c1)c1cnn2cccnc12`, the molecule was called inactive in experiment [1], in experiment [4] and in experiment [6]. In addition, the fluorescence, percent of control (lower = inhibition) in experiment [2] was found to be 41.2%. Besides, the GTP binding, percent of control in experiment [3] came to 94.2%. Further, the GTP binding signal, raw median fluorescence (lower = inhibition) (MCF (arbitrary fluorescence units)) in experiment [5] came to 324.

Take `CCn1cc(C(=O)O)c(=O)c2cc(F)c(N/N=C/c3ccccc3)cc21`: the result in experiment [1], in experiment [4] and in experiment [6] was inactive. Moreover, in experiment [2], the fluorescence, percent of control (lower = inhibition) stood at 45.9%. Also, in experiment [3], the GTP binding, percent of control amounted to 58.9%. In experiment [5], this molecule showed a GTP binding signal, raw median fluorescence (lower = inhibition) (MCF (arbitrary fluorescence units)) of 144.

Consider `CC(C)c1ccc(C(=O)NC2=NCCS2)cc1`, for which the call in experiment [1], in experiment [4] and in experiment [6] was inactive. Besides, the fluorescence, percent of control (lower = inhibition) in experiment [2] is 50.5%. Moreover, the GTP binding, percent of control in experiment [3] was found to be 62.6%. Further, in experiment [5], the GTP binding signal, raw median fluorescence (lower = inhibition) (MCF (arbitrary fluorescence units)) was found to be 204.

For the molecule `CCC(/C=C1\Sc2ccc(OC)cc2N1CCO)=C\c1sc2ccc(OC)cc2[n+]1CCO`, the call in experiment [1], in experiment [4] and in experiment [6] was inactive. The fluorescence, percent of control (lower = inhibition) in experiment [2] came to 22.6%. The molecule also gave a GTP binding, percent of control in experiment [3] of 46.8%. Also, in experiment [5], the GTP binding signal, raw median fluorescence (lower = inhibition) (MCF (arbitrary fluorescence units)) came to 187.

Take `COc1ccc(CNC(=O)C2CC(=O)N(c3ccc(OCC(=O)N4C(C)CCCC4C)cc3)C2)cc1` (stereo not given): the molecule was called inactive in experiment [1], in experiment [4] and in experiment [6]. For the same molecule, in experiment [2], the fluorescence, percent of control (lower = inhibition) was determined as 106%. The GTP binding, percent of control in experiment [3] was 177%. In addition, the GTP binding signal, raw median fluorescence (lower = inhibition) (MCF (arbitrary fluorescence units)) in experiment [5] was 183.

Consider `CC(C)(C)c1ccc(OCCSc2nc3ccccc3n2CC(=O)O)cc1`, for which the outcome in experiment [1], in experiment [4] and in experiment [6] was inactive. Further, the fluorescence, percent of control (lower = inhibition) in experiment [2] worked out at 52.3%. The molecule also showed a GTP binding, percent of control in experiment [3] of 87.1%. This molecule gave a GTP binding signal, raw median fluorescence (lower = inhibition) (MCF (arbitrary fluorescence units)) in experiment [5] of 35.4.

As for `O=C(O)c1cc(Sc2ccc(F)cc2)nc2ccccc12`, the outcome in experiment [1], in experiment [4] and in experiment [6] was inactive. Moreover, in experiment [2], the fluorescence, percent of control (lower = inhibition) was found to be 59.8%. In experiment [3], the GTP binding, percent of control came to 86%. This molecule also came in with a GTP binding signal, raw median fluorescence (lower = inhibition) (MCF (arbitrary fluorescence units)) in experiment [5] of 30.2.

With `CN(Cc1ccccc1)c1ccc([N+](=O)[O-])cc1C(=O)O`, the result in experiment [1], in experiment [4] and in experiment [6] was inactive. Besides, the fluorescence, percent of control (lower = inhibition) in experiment [2] amounted to 41%. In addition, in experiment [3], the GTP binding, percent of control amounted to 87.3%. In experiment [5], this molecule came in with a GTP binding signal, raw median fluorescence (lower = inhibition) (MCF (arbitrary fluorescence units)) of 276.

As for `COc1cccc(N2CCN(C(=O)CCCCCNc3nc(=S)[nH]c4ccccc34)CC2)c1`, the molecule was classed as inactive in experiment [1], in experiment [4] and in experiment [6]. Further, the fluorescence, percent of control (lower = inhibition) in experiment [2] was determined as 38.1%. The same molecule yielded a GTP binding, percent of control in experiment [3] of 79.5%. In experiment [5], the GTP binding signal, raw median fluorescence (lower = inhibition) (MCF (arbitrary fluorescence units)) was determined as 264.

With `O=C(CCNS(=O)(=O)c1cccc2nsnc12)N1CCN(c2ccccn2)CC1`, the molecule was called inactive in experiment [1], in experiment [4] and in experiment [6]. Besides, the fluorescence, percent of control (lower = inhibition) in experiment [2] was found to be 52.4%. Further, the GTP binding, percent of control in experiment [3] turned out to be 64.7%. In addition, the GTP binding signal, raw median fluorescence (lower = inhibition) (MCF (arbitrary fluorescence units)) in experiment [5] is 203.

On to `O=C(O)c1cc(-c2ccc(/C=C3\NC(=O)N(c4ccc(Cl)cc4)C3=O)o2)ccc1Cl`, for which the result in experiment [1], in experiment [4] and in experiment [6] was inactive. The fluorescence, percent of control (lower = inhibition) in experiment [2] was found to be 25.6%. Also, the GTP binding, percent of control in experiment [3] turned out to be 66.3%. In addition, in experiment [5], the GTP binding signal, raw median fluorescence (lower = inhibition) (MCF (arbitrary fluorescence units)) is 160.
